Laboratory results from PubChem BioAssay AID1159580 (chemical genetic matrix, 2015).
The campaign covered roughly 5,500 compounds. About 2,000 (36%) were called active. About 18% were inconclusive and are not listed. Rule as the data show it: active = normalized growth mostly below about 0.91 (no sharp cut-off); inconclusive = no clear call, values can overlap the other calls; inactive = mostly above about 0.92. The list shows a part of the results.

Assay: chemical genetic growth profiling, strain panel (AID 1159580);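 also: tested at 20 µM; growth read once vehicle control cultures reached saturation at 30 °C; 1 = growth at the plate median or of vehicle wells; lower values mean less growth of the strain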
Details: growth OD

Measured: normalized growth

CC(C)CCCC(C)C1CCC2C3CC[C@H]4CCCC[C@]4(C)C3CC[C@]12C (some centres not stated)
inactive: S. cerevisiae deletion strains, locus YJR075W, strain HOC1, stronger effect = lower value 0.965 | S. cerevisiae deletion strains, locus YKL009W, strain mrt4, stronger effect = lower value 1.01 | S. cerevisiae deletion strains, locus YKL068W, stronger effect = lower value 0.993 | S. cerevisiae deletion strains, locus YKL085W, strain MDH1 (second series), stronger effect = lower value 1.02 | S. cerevisiae deletion strains, locus YKL085W, strain MDH1, stronger effect = lower value 1.02 | S. cerevisiae deletion strains, locus YKL160W, strain elf1, stronger effect = lower value 0.998 | S. cerevisiae deletion strains, locus YKL190W, strain CNB1, stronger effect = lower value 0.98 | S. cerevisiae deletion strains, locus YKR001C, strain vps1, stronger effect = lower value 0.996 | S. cerevisiae deletion strains, locus YKR026C, strain gcn3, stronger effect = lower value 0.998 | S. cerevisiae deletion strains, locus YKR091W, strain srl3, stronger effect = lower value 1.02 | S. cerevisiae deletion strains, locus YLL001W, strain dnm1, stronger effect = lower value 1.02 | S. cerevisiae deletion strains, locus YLL026W, stronger effect = lower value 1.02 | S. cerevisiae deletion strains, locus YLL041C, strain sdh2, stronger effect = lower value 1.01 | S. cerevisiae deletion strains, locus YLR027C, strain aat2, stronger effect = lower value 1.01 | S. cerevisiae deletion strains, locus YLR039C, strain RIC1, stronger effect = lower value 0.951 | S. cerevisiae deletion strains, locus YLR058C, strain SHM2, stronger effect = lower value 0.967 | S. cerevisiae deletion strains, locus YLR102C, strain apc9, stronger effect = lower value 0.977 | S. cerevisiae deletion strains, locus YLR113W, strain HOG1, stronger effect = lower value 1.03 | S. cerevisiae deletion strains, locus YLR221C, strain rsa3, stronger effect = lower value 1.02 | S. cerevisiae deletion strains, locus YLR258W, strain gsy2, stronger effect = lower value 1.02 | S. cerevisiae deletion strains, locus YLR262C, strain YPT6 (second series), stronger effect = lower value 1.02 | S. cerevisiae deletion strains, locus YLR262C, strain YPT6, stronger effect = lower value 0.945 | S. cerevisiae deletion strains, locus YLR268W, strain sec22, stronger effect = lower value 0.966 | S. cerevisiae deletion strains, locus YLR320W, strain mms22, stronger effect = lower value 1.02 | S. cerevisiae deletion strains, locus YLR330W, strain CHS5, stronger effect = lower value 0.999 | S. cerevisiae deletion strains, locus YLR342W, strain FKS1 (second series), stronger effect = lower value 1.04 | S. cerevisiae deletion strains, locus YLR342W, strain FKS1, stronger effect = lower value 1.02 | S. cerevisiae deletion strains, locus YLR357W, strain rsc2, stronger effect = lower value 1.04 | S. cerevisiae deletion strains, locus YLR370C, strain arc18, stronger effect = lower value 1.02 | S. cerevisiae deletion strains, locus YLR371W, strain rom2, stronger effect = lower value 0.998 | S. cerevisiae deletion strains, locus YLR384C, strain iki3, stronger effect = lower value 1.02 | S. cerevisiae deletion strains, locus YLR418C, strain cdc73, stronger effect = lower value 0.952 | S. cerevisiae deletion strains, locus YML016C, strain PPZ1, stronger effect = lower value 0.986 | S. cerevisiae deletion strains, locus YML032C, strain rad52, stronger effect = lower value 1 | S. cerevisiae deletion strains, locus YML120C, strain ndi1, stronger effect = lower value 1.02 | S. cerevisiae deletion strains, locus YML124C, strain tub3, stronger effect = lower value 1 | S. cerevisiae deletion strains, locus YMR058W, strain fet3, stronger effect = lower value 1.01 | S. cerevisiae deletion strains, locus YMR078C, strain ctf18, stronger effect = lower value 0.99 | S. cerevisiae deletion strains, locus YMR125W, strain sto1, stronger effect = lower value 1.03 | S. cerevisiae deletion strains, locus YMR129W, stronger effect = lower value 1.02 | S. cerevisiae deletion strains, locus YMR205C, strain PFK2, stronger effect = lower value 1.04 | S. cerevisiae deletion strains, locus YMR223W, strain ubp8, stronger effect = lower value 1 | S. cerevisiae deletion strains, locus YMR231W, strain pep5, stronger effect = lower value 1.02 | S. cerevisiae deletion strains, locus YMR263W, strain SAP30, stronger effect = lower value 0.949 | S. cerevisiae deletion strains, locus YMR307W, strain GAS1, stronger effect = lower value 1.07 | S. cerevisiae deletion strains, locus YNL067W, strain RPL9B, stronger effect = lower value 0.953 | S. cerevisiae deletion strains, locus YNL071W, strain lat1, stronger effect = lower value 1.01 | S. cerevisiae deletion strains, locus YNL128W, strain TEP1, stronger effect = lower value 0.941 | S. cerevisiae deletion strains, locus YNL153C, strain GIM3, stronger effect = lower value 0.962 | S. cerevisiae deletion strains, locus YNL183C, strain NPR1, stronger effect = lower value 0.922 | S. cerevisiae deletion strains, locus YNL209W, strain ssb2, stronger effect = lower value 1.02 | S. cerevisiae deletion strains, locus YNL233W, strain BNI4, stronger effect = lower value 0.983 | S. cerevisiae deletion strains, locus YNL248C, strain rpa49, stronger effect = lower value 0.992 | S. cerevisiae deletion strains, locus YNL250W, strain rad50, stronger effect = lower value 0.986 | S. cerevisiae deletion strains, locus YNL271C, strain bni1, stronger effect = lower value 0.993 | S. cerevisiae deletion strains, locus YNL298W, strain CLA4, stronger effect = lower value 0.998 | S. cerevisiae deletion strains, locus YNL307C, strain MCK1, stronger effect = lower value 1.01 | S. cerevisiae deletion strains, locus YNL322C, strain KRE1 (second series), stronger effect = lower value 1.02 | S. cerevisiae deletion strains, locus YNL322C, strain KRE1, stronger effect = lower value 0.971 | S. cerevisiae deletion strains, locus YNR049C, strain mso1, stronger effect = lower value 1.02 | S. cerevisiae deletion strains, locus YNR052C, strain pop2, stronger effect = lower value 0.996 | S. cerevisiae deletion strains, locus YOL006C, strain TOP1, stronger effect = lower value 0.935 | S. cerevisiae deletion strains, locus YOL012C, strain htz1 1.86 | S. cerevisiae deletion strains, locus YOL147C, strain pex11, stronger effect = lower value 0.992 | S. cerevisiae deletion strains, locus YOR001W, strain rrp6, stronger effect = lower value 0.993 | S. cerevisiae deletion strains, locus YOR061W, strain CKA2, stronger effect = lower value 0.964 | S. cerevisiae deletion strains, locus YOR069W, strain VPS5, stronger effect = lower value 1.01 | S. cerevisiae deletion strains, locus YOR070C, strain gyp1, stronger effect = lower value 1.02 | S. cerevisiae deletion strains, locus YOR080W, strain dia2, stronger effect = lower value 1.02 | S. cerevisiae deletion strains, locus YOR083W, strain WHI5, stronger effect = lower value 0.991 | S. cerevisiae deletion strains, locus YOR106W, strain vam3, stronger effect = lower value 1.01 | S. cerevisiae deletion strains, locus YOR136W, strain idh2, stronger effect = lower value 1 | S. cerevisiae deletion strains, locus YOR144C, strain elg1, stronger effect = lower value 0.981 | S. cerevisiae deletion strains, locus YOR184W, strain ser1, stronger effect = lower value 1.01 | S. cerevisiae deletion strains, locus YOR231W, strain MKK1, stronger effect = lower value 0.992 | S. cerevisiae deletion strains, locus YOR265W, strain rbl2, stronger effect = lower value 1.02 | S. cerevisiae deletion strains, locus YOR270C, strain vph1, stronger effect = lower value 1.03 | S. cerevisiae deletion strains, locus YOR290C, strain snf2, stronger effect = lower value 0.984 | S. cerevisiae deletion strains, locus YOR316C, strain cot1, stronger effect = lower value 0.981 | S. cerevisiae deletion strains, locus YPL051W, strain arl3, stronger effect = lower value 0.997 | S. cerevisiae deletion strains, locus YPL055C, strain LGE1, stronger effect = lower value 0.934 | S. cerevisiae deletion strains, locus YPL078C, strain atp4, stronger effect = lower value 0.996 | S. cerevisiae deletion strains, locus YPL106C, strain sse1, stronger effect = lower value 1.05 | S. cerevisiae deletion strains, locus YPL240C, strain hsp82, stronger effect = lower value 1 | S. cerevisiae deletion strains, locus YPL241C, strain CIN2, stronger effect = lower value 0.993 | S. cerevisiae deletion strains, locus YPL256C, strain CLN2, stronger effect = lower value 0.978 | S. cerevisiae deletion strains, locus YPR119W, strain clb2, stronger effect = lower value 0.999 | S. cerevisiae deletion strains, locus YPR141C, strain kar3, stronger effect = lower value 0.966 | S. cerevisiae deletion strains, locus YPR163C, strain tif3, stronger effect = lower value 1 | S. cerevisiae deletion strains, locus YPR167C, strain met16, stronger effect = lower value 0.982 | S. cerevisiae deletion strains, strain wtn01, stronger effect = lower value 0.982 | S. cerevisiae strains, strain wild type, stronger effect = lower value 0.984
